# Measured values published in ChEMBL document CHEMBL4513216, “Probing the Open Global Health Chemical Diversity Library for Multistage-Active Starting Points for Next-Generation Antimalarials” (ACS Infect Dis, 2020).
# Among all 69,000 compounds or so, about 8,600 (12%) showed an effect of 50% or more. Only a selection was taken, and strong results are over-represented in it overall.
# System: Plasmodium berghei
# Experiment: Screen against P. berghei liver stage (PbLuc), transformed with Luciferase, at 10uM
# Format: functional, HepG2
# Details: tested at 10 uM
row,Compound,INHIBITION
1,CCc1cc(N(C)Cc2ccnc(C)c2)n2nc(C)c(C)c2n1,73.5%
2,COc1ccc(-c2n[nH]cc2CN(C)Cc2nnc(C)o2)c(F)c1,23.8%
3,Cn1nc(C2CCN(CC(=O)NC3CC3)CC2)n(-c2ccccc2)c1=O,-21.3%
4,NC(=O)C1CCN(CC(=O)N(Cc2ccccc2)Cc2nccs2)CC1,2.15%
5,O=C(Cc1ccccc1)NCCNS(=O)(=O)C1CCCCC1,18.2%
6,Cc1ncsc1C(=O)N1CCN(Cc2cscn2)CC1,16%
7,O=C(Nc1ccc(CCN2CCOCC2)cc1)C1CCC1,26.25%
8,Cc1c(CCC(=O)N2CCOC(c3cnccn3)C2)cnn1C (configuration not stated),-10.4%
9,CC(C)Cn1cncc1-c1nc2c([nH]1)CCCNC2=O,-21.8%
10,Cc1occc1C(=O)N1CCCN(Cc2nccn2C)CC1,23.7%
11,O=c1c2cnc(N3CCCCC3)nc2ccn1-c1ccccc1,19.7%
12,Cc1nn(C)cc1-c1ccnc(NCCN)n1,59.4%
13,CCc1ccc(CN2CCC(CNC(=O)c3ccc(C)nc3)C2)nc1 (configuration not stated),-16.8%
14,Cc1noc(C)c1CN(C)C(=O)CCOc1ccc(Cl)cc1,2.65%
15,CCN(c1ccsc1C(=O)N1CCSCC1)S(=O)(=O)c1ccccc1,-27.5%
16,CN(Cc1nnc2n1CCC2)S(=O)(=O)c1cc(Br)ccc1Br,30.9%
17,CCn1nc(C)c(C(C)Nc2cc(C3CCNCC3)nc(C)n2)c1C (configuration not stated),-46.8%
18,O=C(c1ccccc1F)N1CCC2(CC1)CC(Oc1ccccn1)CO2 (configuration not stated),46.6%
19,COCc1noc(CNc2nc(C3CCCC3)nc3c2CCNCC3)n1,-52.2%
20,CCn1ncc2c1C(COCC1CC1)N(C(=O)c1ccncn1)CC2 (configuration not stated),9.34%
21,Cc1ccccc1C(=O)NC(C)CN1CCOC1=O (configuration not stated),39.3%
22,O=C(CCC(F)(F)F)N1CCCC(c2ncc[nH]2)C1 (configuration not stated),-0.71%

row,Compound,INHIBITION
1,CC(C)C(O)C1(CNC(=O)Nc2ccc(CN3CCOC3=O)cc2)CC1 (configuration not stated),65.3%
2,CN(C)CCn1c2c(ccc1=O)CCN(Cc1ccncc1)CC2,-7.24%
3,O=C(c1ccc(Cl)cc1)N1CCn2c(nn(-c3ccc(Cl)cc3)c2=O)C1,35%
4,CN(C)c1ccc(CN(CCCn2ccnc2)Cc2c[nH]cn2)cc1,80.2%
5,Clc1cncc(NCc2cccc(OCCN3CCOCC3)c2)n1,58.5%
6,COc1ccc(CNC(=O)c2ccc(Cl)cc2F)cc1C(=O)O,-8.55%
7,Cc1nc(NC2CC2)c2c(n1)c(C)nn2C,29.3%
8,N#Cc1cc(C(F)(F)F)ccc1NCC1CCS(=O)(=O)CC1,56.4%
9,O=C(N[C@H]1CN(Cc2ccsc2)[C@@H]2CCCO[C@H]12)C1CC1,48.2%
10,Cn1ccnc1C(=O)NC[C@@H]1OC[C@H]2CN(S(C)(=O)=O)CC[C@H]21,64.7%
11,Cc1ccccc1C(=O)N1CCO[C@H]2[C@H](OCCN(C)C)CC[C@@H]21,-0.371%
12,CCc1ccc(CN2CCC3(CC2)CN(c2cnn(C)c2)C(=O)CO3)o1,34.4%
13,CC(C)CC(NC(=O)c1cccs1)c1nc2cccnc2n1C (configuration not stated),-11.4%
14,CCn1ncc(-c2cc(C(F)F)nc3sc(C(N)=O)c(N)c23)c1C,64.8%
15,c1ccc(NCc2cccc(OCCN3CCOCC3)c2)nc1,-8.25%
16,CN(C(=O)Cn1nc(-c2ccc(F)cc2)ccc1=O)C1CCS(=O)(=O)C1 (configuration not stated),13.4%
17,NC(=O)c1cnc(-c2ccccc2)nc1CCNC(=O)CN1CCCC1,12.8%
18,Cc1ccc(CN2CCc3ncnc(OC(C)C)c3CC2)s1,-34.6%
19,O=C(c1ccoc1)N1CC[C@@H]2O[C@@H](COCC3CCOCC3)CC[C@@H]21,38.1%
20,Cc1ccsc1C(O)CNS(=O)(=O)Cc1ccc(F)cc1 (configuration not stated),9.96%
21,COc1ccc(CN2Cc3nnn(C)c3C(COCCN(C)C)C2)cc1 (configuration not stated),16.4%
22,O=C(c1ccnnc1)N1CCN2C[C@H](Oc3cccc(F)c3)C[C@H]2C1,26.1%

row,Compound,INHIBITION
1,Cc1cccc(C(=O)NCc2ccccc2)n1,21%
2,CN(CCC#N)C(=O)C(C)(C)Oc1ccc(C(N)=O)cc1,25.3%
3,CC(=O)N1CCc2c(nc(N(C)C)nc2NCCc2cccs2)C1,63.8%
4,CCOC(=O)CNC(=O)NCc1cccn1Cc1ccccc1C,-21.3%
5,CCc1cc(CN(C)C(=O)C2CC(=O)N(c3cccc(O)c3)C2)on1 (configuration not stated),66.6%
6,O=C(Nc1ccccc1F)N1CCN(Cc2noc(C3CC3)n2)CC1,11.8%
7,CNc1cc(C2CCCN2C(=O)c2ccc(=O)[nH]n2)ccn1 (configuration not stated),-7.66%
8,CCN1CCc2c(cccc2NC(=O)CN(C)C2CCSC2)C1 (configuration not stated),34.1%
9,CCS(=O)(=O)CCN1CCC(N(C)Cc2ncc(C)o2)C1 (configuration not stated),74.4%
10,CC(C)NC1CCCc2nc(-c3ccccc3)ncc21 (configuration not stated),-36.3%
11,CC(C)n1ccnc1CNC(=O)c1cccc(CCC(C)(C)O)c1,54.5%
12,CS(=O)(=O)N[C@@H]1CCN(Cc2nccs2)[C@H]1Cc1ccncc1,30.5%
13,Cc1nnc(Cn2cc(I)cc(C)c2=O)o1,22.5%
14,CC(C)Oc1ncccc1CNC(=O)c1cc(C2CC2)on1,11.9%
15,Cc1ccc(S(=O)(=O)N2C[C@H]3C[C@H](NC(=O)c4cc(C)no4)[C@H]3C2)cc1,5.11%
16,NC(=O)c1csc(C(=O)N2CCCC(n3cccn3)C2)c1 (configuration not stated),23.4%
17,COc1ncccc1CN1CCC2[C@H]1CCN2CCN(C)C (some centres not stated),-20.1%
18,COC(=O)c1ccc(OC)c(Cn2cc(Br)cn2)c1,20.6%
19,O=C(Cn1nc(Br)nc1Br)N1CCOCC1,15.5%
20,O=C(c1cnccn1)N1CC[C@@H]2CO[C@@H](CN3CCCC3)[C@@H]2C1,37.8%
21,CN(C)c1ccc(C(O)CNC(=O)NCCCc2ccccc2)cc1 (configuration not stated),5.91%
22,COCCn1nc(C(=O)N(C)Cc2ccc3ccccc3c2)ccc1=O,43.4%

row,Compound,INHIBITION
1,COCCn1cncc1CN1CCCC(C)(c2ccccc2)C1 (configuration not stated),30.1%
2,Cc1cc(CN2CC[C@H]3C[C@@H](c4nccs4)O[C@@H]3C2)no1,57.9%
3,O=c1[nH]c2nc(NCC3CCCO3)ncc2c(=O)n1-c1cccc(F)c1 (configuration not stated),-26.2%
4,CCN1CCc2c(cccc2NC(=O)N(C)C2CCSC2)C1 (configuration not stated),50.8%
5,COc1ccc(CC2CN(C(=O)c3ocnc3C)CCO2)cc1 (configuration not stated),46.4%
6,Cc1cnc(C(=O)N[C@H]2CN(CCS(C)(=O)=O)C[C@@H]2C2CC2)cn1,53.9%
7,COc1cc(N2CCC3(CC2)CNC(=O)CO3)ncn1,16.6%
8,CCn1nc(C)c(CCNC(=O)c2cccc(NCC(=O)O)c2)c1C,22.3%
9,Cc1cccc(C2(CNC(C)c3nnc(C)o3)CCCC2)c1 (configuration not stated),-10.2%
10,c1coc(CNc2ncc3c(n2)C2(CCNC2)COC3)c1 (configuration not stated),29.8%
11,CC(C)Cc1nnc(NC(=O)NC(CCO)c2cccs2)s1 (configuration not stated),36%
12,Cc1cc(C2CCCN2Cc2cccc(C(=O)Nc3nccs3)c2)no1 (configuration not stated),-30.7%
13,Cn1ccc(C(=O)NCc2cccc(N3CCCCC3=O)c2)cc1=O,45.9%
14,CCn1ncc(CN2CCc3nc(-c4cccnc4)nc(O)c3C2)c1C,29.2%
15,CCS(=O)(=O)c1ccc2oc([C@H]3CCN(Cc4ccccc4)C3)nc2c1,-81.2%
16,Cc1nc(C2CCCN(C(=O)COCc3ccccc3)C2)no1 (configuration not stated),21.5%
17,CCC(O)CN(Cc1cccc(C(=O)N(C)C)c1)c1ccccc1 (configuration not stated),2.93%
18,COc1ccc(NC(=O)c2cnc(N(C)C3CCCCC3)nc2N)cc1,35.7%
19,C[C@H](c1ccc(F)cc1)n1c(C2CCN(C)CC2)n[nH]c1=O,76.8%
20,CN(Cc1csc(-c2cccs2)n1)CC(O)CO (configuration not stated),51.5%
21,O=C(NCCc1nncn1C1CC1)c1cnn(Cc2ccccc2)c1,4.13%
22,Cc1nc(CNCc2c(C(C)C)nn(C)c2N2CCOCC2)cs1,49.6%

row,Compound,INHIBITION
1,COc1ncnc2c1CCN(Cc1cccc(C)n1)CC2,10.7%
2,Cc1nc(NC(=O)OC(C)(C)C)sc1C#N,53.4%
3,CCOc1cc(NC(=O)C2CC(=O)N(c3cccc(OC)c3)C2)ncn1 (configuration not stated),45.7%
4,Cc1nnc(Nc2cccc(C3CCN(Cc4ncc[nH]4)CC3)n2)s1,-12.9%
5,COC(=O)CC(NC(=O)c1ccccc1OC)c1cccs1 (configuration not stated),40%
6,COC(=O)CNC(=O)Cn1ccc2cccc(OC)c21,48.9%
7,CC(C)c1cc(C(=O)N2CCN(CC3CC3)[C@@H]3CS(=O)(=O)C[C@@H]32)on1,42.1%
8,COCCn1cnnc1CN(C)c1nc(N)nc2c1CCCC2,23.3%
9,Cc1cc2ccccc2n1CC(=O)N[C@@H](C)C(=O)O,4.93%
10,Cc1cccc(S(=O)(=O)NCC(C)(C)CC(C)O)c1C#N (configuration not stated),18.8%
11,CC(Cn1ccnc1)NC(=O)N1CCCN(Cc2cccs2)CC1 (configuration not stated),21.5%
12,Cc1nccn1C1CCCN(C(=O)CCOCC(F)(F)F)C1 (configuration not stated),1.15%
13,O=C(O)c1cc(NS(=O)(=O)c2ccc(Cl)s2)ccc1N1CCOCC1,20%
14,Cc1cc(N2CCOCC(Cc3ccc4[nH]ccc4c3)C2)ncn1 (configuration not stated),67.7%
15,O=C1[C@H]2CN(Cc3ccncc3)C[C@H]2CN1c1ccsc1,15.9%
16,Cc1nn(C)c2nc(C(C)C)cc(C(=O)Nc3n[nH]c(C4CC4)n3)c12,45.3%
17,O=C(N1CCCO1)[C@@]12CCO[C@@H]1CCN(Cc1ccc(F)cc1)C2,-47.8%
18,Cc1cc(-c2cccc(-c3ccn(CCCO)n3)c2)nc(N(C)C)n1,-22.8%
19,O=c1[nH]c2nc(NCC3CCCO3)ncc2c(=O)n1-c1ccc(F)cc1 (configuration not stated),88.8%
